According to the supplement of paper PMC10338343:
± gives the standard deviation.

Legend:
[1] = system: MILI (PIWIL2) piRISC loaded with L1MC piRNA (26 nt); test: pre-steady-state target cleavage rate (min^-1); guide: L1MC piRNA 5'p-UAACUAAAUACUAUGCAAGCUGUAGG; higher = faster piRNA-guided slicing of the target; conditions: auxiliary factor: 500 nM mouse GTSF1;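 also: 1 nM active piRISC with 0.1 nM target library at 33 °C single turnover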
Method in brief: (§1)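 A burst-and-steady-state fit was used to obtain the pre-steady-state cleavage rate. The input data were sequencing reads of uncleaved targets, normalised to depth and to weakly complementary targets, from a […] transcribed, DNA-blocked target RNA library mixed with 1 nM active affinity-purified piRISC holding one synthetic guide, with or without 500 nM GTSF1 partner protein, in HEPES–potassium acetate buffer at 33 °C for 0–8 or 0–960 min. Three trials were pooled and k3 was capped at 0.0001 min^-1.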

[2] = system: EfPiwi piRISC loaded with L1MC piRNA (26 nt); test: pre-steady-state target cleavage rate (min^-1); auxiliary factor: 500 nM Ephydatia muelleri Gtsf1; guide: L1MC piRNA 5'p-UAACUAAAUACUAUGCAAGCUGUAGG; MIWI and MILI are mouse PIWI proteins and EfPiwi is from a freshwater sponge; tags in brackets are library labels; higher = faster piRNA-guided slicing of the target
Method in brief: as §1

Sequence | pre-steady-state target cleavage rate [1] | pre-steady-state target cleavage rate [2]
UCCUGGAACAGCUUGCAUAGUAUUUAAUUA | 0.102 ± 0.021 | 0.00345 ± 0.0024
UCCUCCUACAGCUUGCAUAGUUUAUAGUUA | 0.0469 ± 0.011 | 0.00613 ± 0.0033
UCCUGGAUCAGCUUGCAUAGUAUUUAUUA | 0.044 ± 0.011 | 0.0033 ± 0.0024
UCCUGGAUGUGCUUGCAUAGUAUUUAGUAUA | 0.131 ± 0.019 | 0.00507 ± 0.0027
UCCUGCUACUCCUUGCAUAGUAUUUACAAA | 0.0669 ± 0.016 | 0.00249 ± 0.0023
UCCUGGAACUGCUUGCAUAGUAUUUUGUUA | 0.101 ± 0.017 | 0.00426 ± 0.0026
UCCUGCUACAGCUUGCAUAGCAUUUAGUUA | 0.141 ± 0.022 | 0.00521 ± 0.0016
UCCUCCUACAGCUUGCUAUAGUAUUUAGUUA | 0.0206 ± 0.0064 | 0.00859 ± 0.0032
UCCUGGAACACCUUGCAUAGUAUUAAGUUA | 0.189 ± 0.034 | 0.00303 ± 0.0027
UCCUCCUACAGCUUGCAUAGCAUUUAGUUA | 0.0883 ± 0.013 | 0.00463 ± 0.0019
UCCUCCAUCAGCUUGCAUAGUAUUUACAAA | 0.0667 ± 0.017 | 0.00282 ± 0.0024
UCCUGCUACAGCUUGCAUAGAAUAUAGUUA | 0.0873 ± 0.021 | 0.00332 ± 0.0022
UCCUGGAACAGCUUGCAUAGUAUAAUGUUA | 0.0834 ± 0.018 | 0.00416 ± 0.0026
UCCUGGAACACCUAGCAUAGUAUUUAGUUA | 0.229 ± 0.032 | 0.00601 ± 0.0036
UCCUGGAACAGCUUGCAUAGAAUUUAGUAA | 0.0627 ± 0.014 | 0.00292 ± 0.002
UCCUGCUACUGCUUGCAUAGUAUUUAGAAA | 0.0315 ± 0.0099 | 0.00545 ± 0.0023
UCCUGGAUCAGGUUGCAUAGUAUUUAGAAA | 0.185 ± 0.029 | 0.00341 ± 0.0019
UCCUGGAUGUGCUUGCAUAGUAUGUAGUUA | 0.134 ± 0.026 | 0.00399 ± 0.0022
UCCUGGAACAGCUUGCAUAGUAUUAAGAAA | 0.154 ± 0.045 | 0.00313 ± 0.0019
UCCUCCUACAGCUUGCAUAGUAUUUACAAA | 0.197 ± 0.04 | 0.00422 ± 0.003
